Compound activity (PubChem BioAssay)
HT1080 IDH1KD tx – kills HT-1080 cells with IDH1 knockdown; Potency, µM (top dose mostly 46.1 µM), for the others: at the top dose activity, negative = toxicity, most hits filed as cytotoxic; HT-1080 IDH1 knockdown viability, ATP luminescence, 48 h; actives 2% (n = 360,000);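 further: 0% = DMSO wells and -100% = cell-free medium wells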
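Cytotoxicity counter-line: IDH1KD HT-1080, 48 h, CellTiter-Glo. Curves classed by r2, magnitude and activity.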
KB-V1 cytotox – kills drug-selected multidrug resistant KB-V1 cells | KB-V1 MDR cells viability, CellTiter-Glo, 72 h | Potency, µM (top dose mostly 46.1 µM), hits mostly cytotoxic | actives 3.4% (n = 400,000) | AID 1347076; further: on the % scale 0 is the no-effect control and ±100 the full control effect; nearly all actives have a fitted effect of over 60% in size
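KB-V1 cells (P-gp-expressing MDR subline of KB-3-1) in phenol-red-free DMEM with 10% FBS were exposed to library compounds over a concentration series for 72 h at 37 degrees C. Viability read by CellTiter-Glo luminescence; concentration-effect curves fitted after normalization.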
HT1080NT lethal – kills 2HG-producing HT-1080-NT fibrosarcoma cells | HT-1080-NT fibrosarcoma viability, CellTiter-Glo ATP luminescence, 48 h | Potency, µM (top dose mostly 46.1 µM), inactives show at the top dose activity, negative = less viability, most hits filed as cytotoxic | actives 1.6% (n = 360,000);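 further: NT is the 2HG producing partner of a matched IDH1 knockdown line; 0% = DMSO-treated cells and -100% = media-only wells without cells; nearly all actives have a fitted effect of over 55% in size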
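750 cells/well, RPMI + 5% FBS; 2 h settle, compound pin-transfer, 48 h at 37 degrees C. CellTiter-Glo 10 min RT, luminescence. Normalized to DMSO and media-only wells.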
ATXN2 expr inh – reduces ATXN2 reporter expression in HEK-293 cells. HEK-293 ATXN2-luciferase reporter, luminescence, 24 h. AID 1745845. Potency, µM (series often up to 57 µM), inactives show at the top dose activity change, negative = inhibition, actives largely listed as inhibitors. actives 0.72% (n = 360,000); further: on the % scale 0 is the no-effect control and ±100 the full control effect; nearly all actives have a fitted effect of over 55% in size
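ATXN2-luciferase reporter cells (luciferase flanked by upstream and downstream ATXN2 gene portions) were treated 24 h at 37 °C with compounds at up to 57 uM. SteadyGlo luminescence gave expression; GF-AFC fluorescence gave viability.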
KB-3-1 tox – KB-3-1 parental cell cytotoxicity. KB-3-1 viability, CellTiter-Glo ATP luminescence, 72 h. Potency, µM (top dose mostly 46.1 µM), hits mostly cytotoxic. actives 1.4% (n = 400,000); further: on the % scale 0 is the no-effect control and ±100 the full control effect; nearly all actives have a fitted effect of over 60% in size
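Cytotoxicity in the drug-sensitive parental line KB-3-1 was scored as loss of CellTiter-Glo luminescence following 72 h incubation with compound. Values come from curve fitting of normalized concentration-response data.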
ATXN viability – cell viability loss in ATXN counter-screen. S2 cells (HEK-293 line with an ATXN2-luciferase reporter) viability, CellTiter-Fluor protease fluorescence, 24 h. Potency, µM (series often up to 56.7 µM), hits mostly cytotoxic. actives 0.49% (n = 400,000). AID 651635; further: nearly all actives have a fitted effect of over 40% in size
Active calls of the source: *; i = inactive; u = inconclusive; x = not tested or not shown; ! = not confirmed by another sample; [ ] = dose if it differs, or a comment. Most compounds without a hit are left out; they make up all but 6.2% or so of the library. The call rests on the fitted dose curve; in most records, active means well fitted curve in the direction sought with a large enough effect; inconclusive means small, poorly fitted or top-dose-only effect, or another doubt; inactive means no such curve, though single readings can be large; an effect the other way counts as inactive or inconclusive. Potency means the concentration at half of the fitted maximal effect.

SMILES	HT1080 IDH1KD tx	KB-V1 cytotox	HT1080NT lethal	ATXN2 expr inh	KB-3-1 tox	ATXN viability
COCCNc1nnc(SCC(=O)Nc2cc(-c3ccccc3)nn2-c2ccccc2)s1	6.2%	16.4µM*	-9.3%	-1.2%	i	i
COc1cc(CNc2ccc(N3CCN(C(C)=O)CC3)cc2)ccc1OCc1ccc(F)cc1	u	i	23.1µM*	-28.6%	i	u
CCCN(C(=O)CCc1nc(-c2ccc(C)cc2)no1)c1ccc(OCC)cc1	x	i	x	-20.9%	i	i
O=C(NCc1ccncc1)C(=O)Nc1nc(C23CC4CC(CC(C4)C2)C3)cs1	-7.9%	i	-0.2%	-17.9%	i	i
Cc1cc(C)c2c(C)c(C(=O)Nc3c(C)n(C)n(-c4ccccc4)c3=O)oc2c1	-15.2%	8.2µM*	-0.7%	u	i	u
CCc1ccc(OCC2c3cc(OC)c(OC)cc3CCN2C(=O)Cc2ccc(OC)c(OC)c2)cc1 (centres undefined)	x	i	x	u	i	i
CCOC(=O)/C(=N\Nc1ncnc2ccccc12)c1ccc(OC)cc1	-0.2%	i	-23.6%	-11.6%	i	i
CCCn1c2ccccc2c2cnn(CC(=O)NCCc3ccc(OCC)cc3)c(=O)c21	x	i	x	10.0%	i	i
CSc1ccccc1NC(=O)CN(c1ccccc1Br)S(C)(=O)=O	7.9%	14.6µM*	9.6%	5.9%	i	i
CCOc1ccc(S(=O)(=O)NCCC(=O)N2CCN(c3ncccn3)CC2)cc1	-2.8%	18.4µM*	3.3%	4.0%	i	i
COc1ccc(C(=O)Nc2ccccc2C(=O)OCc2cc(=O)n3nc(C4CC4)sc3n2)cc1	x	i	x	-4.3%	i	i
CCOc1ccc(-c2nc(SCC(=O)NCCOC)c(-c3ccc(OC)c(OC)c3)[nH]2)cc1	x	i	x	x	i	x
C=CCn1c(=O)c(C(=O)NCCc2ccccc2)c(O)c2ccccc21	-1.3%	20.6µM*	-21.1%	-8.6%	i	i
COc1cccc(/C=N/NC(=O)CCCC(=O)Nc2ccc(Br)cc2)c1	-13.5%	14.6µM*	-8.5%	7.9%	i	i
Cc1ccc(NS(=O)(=O)c2ccc3c(c2)N(C)C(=O)CC(=O)N3C)cc1Cl	x	u	x	0.2%	i	i
Cn1nnnc1Sc1ncnc2scc(-c3ccc[nH]3)c12	x	u	x	10µM*	u	u
C[C@@H]1CN([C@H](C)CO)S(=O)(=O)c2ccc(C#Cc3ccccc3F)cc2O[C@H]1CN(C)C(=O)c1ccc2c(c1)OCO2	u	u	u	u	u	12.6µM*
O=C(c1ccccc1)c1c[nH]c(C(=O)NNc2cccc(Cl)n2)c1	21.0%	i	22.1%	-3.9%	i	i
CC(NC(=O)c1ccco1)c1nnc2n1CCN(Cc1cccc(Cl)c1)CC2 (centres undefined)	x	x	x	x	x	i
O=C1CCc2cc(S(=O)(=O)Nc3cccc(Br)c3)ccc2N1	x	i	x	x	i	x
Cc1ccc(NC(=S)NNC(=O)c2ccc(N3CCOCC3)c([N+](=O)[O-])c2)cc1Cl	15.6%	16.4µM*	3.8%	-13.3%	u	i
CS(=O)(=O)c1ccc2nc(NC(=O)CCS(=O)(=O)c3ccccc3)sc2c1	20.6µM*	i	-25.8%	u	i	31.6µM*
COc1ccc(C(=O)NNC(=O)c2ccccn2)cc1	18.4µM*	i	20.6µM*	x	u	u
Oc1ccc(Br)cc1-c1cc(-c2ccc(Cl)cc2)n[nH]1	23.1µM*	10.3µM*	23.1µM*	-33.4%	18.4µM*	u
CN(NC(=O)c1cccc(Cl)c1)c1nc(-c2ccccc2)nnc1C(F)(F)F	-24.9%	u	-20.9%	-22.9%	23.1µM*	i
COc1ccc2[nH]c(-c3cccc(F)c3)cc(=O)c2c1	0.517µM*	u	u	15.8%	0.411µM*	i
